Each structure is given as a SMILES string. Records with an inconclusive call do not appear. Where a call stands in place of a potency, no number is given. Activity calls are given as the source filed them. Calls follow the shape of the dose curve; as a rule, active = well fitted curve in the direction sought with a large enough effect; inconclusive = small, poorly fitted or top-dose-only effect, or another doubt; inactive = no such curve, though single readings can be large; an effect the other way counts as inactive or inconclusive.

The nature of the first assay: HPAF-II 24hr Apoptosis Induction qHTS against the NCATS CANVASS Library (AID 1347356). To be noted: HPAF-II caspase-3/7 Caspase-Glo luminescence; series mostly up to 46.1 µM. The gist of the method: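 500 HPAF-II cells/well; compounds in 11-pnt qHTS; 24 h, 37 C/5% CO2; Caspase-Glo 3/7 added, 15 min RT dark; luminescence read. Doxorubicin control.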
(In general: Quantitative high-throughput screening tests each substance at several concentrations.)
With `CC1=CC2CC[C@@H]3[C@@H](C)C[C@H](C)[C@@H](C1)N23` (stereo partly drawn), the compound was called inactive. As for `CC=C1CN(C=O)[C@H]2C[C@@H]1[C@@H](C(=O)OC)[C@@]13CCOC21Nc1ccccc13` (stereo partly drawn), the result was inactive. Take `CCN1C[C@]2(C)CC[C@@H](O)[C@]34C1[C@H](C[C@H]23)C12CCC(CC14)[C@](O)(CO)[C@H]2O` (stereo partly drawn): the call was inactive. Take `CO[C@@H](/C=C/CC/C=C/C(=O)O)[C@@H](O)[C@H](C)[C@@H](O)/C(C)=C/[C@H](C)C(=O)CCCC1CC(=O)NC(=O)C1`: the compound was called inactive. Turning to `CCCC[C@@H]1CC[C@H]2CCCC(CCC)N12` (stereo partly drawn), the compound was classed as inactive.

With `C[C@]12CC(O)C3[C@@H](CCC4C[C@@H](O)CC[C@@]43CO)[C@@]1(O)CCC2C1=CC(=O)OC1` (stereo partly drawn), the compound was classed as inactive. `CO[C@@H](/C=C/CC/C=C/C(=O)O)[C@@H](O)[C@H](C)/C=C(\C)[C@@H](O)[C@H](C)C(=O)CCCC1CC(=O)NC(=O)C1`: the result was inactive. `O=C(c1ccccc1O)c1[nH]c(Cl)c(Cl)c1-n1c(C(=O)c2ccccc2O)cc(Cl)c1Cl`: the compound was classed as inactive. On the same count and under the same terms, the result for `CC[C@@H]1CN2CC[C@@]3(O)C(=Nc4cccc(OC)c43)[C@@H]2C[C@@H]1/C(=C\OC)C(=O)OC` reads “inactive”. Same read-out and setting: next, `c1ccc2c3c([nH]c2c1)CNCC3`: “inactive”; `CNCCc1ccccc1`: “inactive”; `CCCCC[C@@H]1OC(=O)[C@@H](C)N(C)C(=O)[C@H](CCCCC)OC(=O)C(C)N(C)C(=O)[C@H](CCCCC)OC(=O)[C@@H](C)N(C)C(=O)[C@H](CCCCC)OC(=O)C(C)N(C)C1=O` (stereo partly drawn): “inactive”.

In the case of `CO[C@H](c1ccccc1)[C@H]1NC(=O)C(C)NC(=O)C(C[C@@H](C)CO)N(C)C(=O)[C@@H](C(O)c2cn(C(C)(C)C3CO3)c3ccccc23)NC(=O)C(C(C)C=C(C)C)NC(=O)C(CC(C)C)N(C)C(=O)C(C(C)C)NC1=O` (stereo partly drawn), the compound was classed as inactive.

On to `CC1=CC(=O)C2=C(C)C[C@H](O)[C@@H]3[C@H](OC(=O)[C@@H]3C)[C@@H]12`, for which the result was inactive.

For `CCN1C[C@]2(C)CC[C@H](O)[C@]34C1C(C[C@H]23)[C@@]12CC[C@H](CC14)[C@](O)(COC(=O)c1ccc(OC)c(OC)c1)[C@H]2O` (stereo partly drawn), the outcome was inactive. In the case of `CCC(=O)CCCCC[C@@H]1NC(=O)[C@H]2CCCCN2C(=O)[C@H]([C@@H](C)CC)NC(=O)[C@H](Cc2cn(OC)c3ccccc23)NC1=O`, the compound was called inactive.

Another assay is described as follows: HEK293 24hr Apoptosis Induction qHTS against the NCATS CANVASS Library (AID 1347359). Also: potency is read from the fitted curve at half-maximal effect. To be noted: HEK293 caspase-3/7 activation, Caspase-Glo luminescence; series mostly up to 46.1 µM. The gist of the method:
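HEK293 cells (500/well, DMEM + 10% FBS) were exposed to compounds in an 11-point series for 24 hours at 37 degrees C, then caspase-3/7 activity was read by Caspase-Glo DEVD luciferase luminescence after 15 min.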
Consider `CC1=CC2CC[C@@H]3[C@@H](C)C[C@H](C)[C@@H](C1)N23` (stereo partly drawn), for which the Potency entry was “inactive”.

As to `CC=C1CN(C=O)[C@H]2C[C@@H]1[C@@H](C(=O)OC)[C@@]13CCOC21Nc1ccccc13` (stereo partly drawn), the Potency result was “inactive”. For the compound `C[C@@H]1CC[C@@H](c2ccoc2)N2C[C@@]3(CC[C@@H]12)CS[C@@]1(CC[C@H]2[C@H](C)CC[C@@H](c4ccoc4)N2[C@@H]1O)C3`, the Potency is 10.5 µM (active). Take `CCN1C[C@]2(C)CC[C@@H](O)[C@]34C1[C@H](C[C@H]23)C12CCC(CC14)[C@](O)(CO)[C@H]2O` (stereo partly drawn): the Potency entry is “inactive”.

For `CO[C@@H](/C=C/CC/C=C/C(=O)O)[C@@H](O)[C@H](C)[C@@H](O)/C(C)=C/[C@H](C)C(=O)CCCC1CC(=O)NC(=O)C1`, the Potency result was “inactive”. `CCCC[C@@H]1CC[C@H]2CCCC(CCC)N12` (stereo partly drawn): the Potency entry was “inactive”. `C[C@]12CC(O)C3[C@@H](CCC4C[C@@H](O)CC[C@@]43CO)[C@@]1(O)CCC2C1=CC(=O)OC1` (stereo partly drawn): the Potency entry is “inactive”. Regarding `CO[C@@H](/C=C/CC/C=C/C(=O)O)[C@@H](O)[C@H](C)/C=C(\C)[C@@H](O)[C@H](C)C(=O)CCCC1CC(=O)NC(=O)C1`, the Potency entry is “inactive”. Regarding `O=C(c1ccccc1O)c1[nH]c(Cl)c(Cl)c1-n1c(C(=O)c2ccccc2O)cc(Cl)c1Cl`, the Potency entry is “inactive”.

For `CC[C@@H]1CN2CC[C@@]3(O)C(=Nc4cccc(OC)c43)[C@@H]2C[C@@H]1/C(=C\OC)C(=O)OC`, the Potency result is “inactive”. Regarding `c1ccc2c3c([nH]c2c1)CNCC3`, the Potency entry was “inactive”. Regarding `CNCCc1ccccc1`, the Potency result is “inactive”.

In the case of `CCCCC[C@@H]1OC(=O)[C@@H](C)N(C)C(=O)[C@H](CCCCC)OC(=O)C(C)N(C)C(=O)[C@H](CCCCC)OC(=O)[C@@H](C)N(C)C(=O)[C@H](CCCCC)OC(=O)C(C)N(C)C1=O` (stereo partly drawn), the Potency entry is “inactive”. With `CO[C@H](c1ccccc1)[C@H]1NC(=O)C(C)NC(=O)C(C[C@@H](C)CO)N(C)C(=O)[C@@H](C(O)c2cn(C(C)(C)C3CO3)c3ccccc23)NC(=O)C(C(C)C=C(C)C)NC(=O)C(CC(C)C)N(C)C(=O)C(C(C)C)NC1=O` (stereo partly drawn), the Potency result was “inactive”.

In the case of `CC1=CC(=O)C2=C(C)C[C@H](O)[C@@H]3[C@H](OC(=O)[C@@H]3C)[C@@H]12`, the Potency entry was “inactive”. On to `CCN1C[C@]2(C)CC[C@H](O)[C@]34C1C(C[C@H]23)[C@@]12CC[C@H](CC14)[C@](O)(COC(=O)c1ccc(OC)c(OC)c1)[C@H]2O` (stereo partly drawn), for which the Potency entry was “inactive”. On to `CCC(=O)CCCCC[C@@H]1NC(=O)[C@H]2CCCCN2C(=O)[C@H]([C@@H](C)CC)NC(=O)[C@H](Cc2cn(OC)c3ccccc23)NC1=O`, for which the Potency result is “inactive”.

Values taken from PubChem BioAssay (NCATS).
